# The list is not random: actives were taken first. Their share in the collection is about 0.75%.
# Mtb hypoxia rep: inhibitors of hypoxia-regulated fluorescent reporter in Mycobacterium tuberculosis | M. tuberculosis hypoxia-regulated fluorescent reporter, fluorescence | AID 1159583 | 0.1% of 300,000 active | fluorescence inhibition, % (concentration not given with the values); in the data active means fluorescence inhibition mostly above about 23%, no sharp cut-off; inactive means mostly below about 17%
# BioA inh: inhibitors of Mycobacterium tuberculosis BioA enzyme; purified M. tuberculosis BioA enzyme, plate reader; inhibition, % at 9.99 µM; 0.096% of 360,000 active; AID 602481; in the data active means inhibition above about 40%
# RN4220 kill: kills Staphylococcus aureus RN4220. S. aureus RN4220 growth, OD600, 16 h. inhibition, % (test concentration not listed). 0.33% of 330,000 active; in the data active means inhibition above about 85%
# TcdB inh: blocks C. difficile toxin B glycohydrolase activity; P18177; TcdB glycohydrolase enzymatic assay, plate reader; inhibition, % at 9.99 µM; 0.24% of 350,000 active; AID 652162; in the data active means inhibition above about 10%
# Y pestis TopoI: inhibitors of Yersinia pestis topoisomerase I | Y. pestis Topo-I cleavage product accumulation, plate reader | activity, % at 10 µM | 0.064% of 360,000 active | AID 504884; in the data active means activity above about 50%, passing the limit was not always enough
# ugtP null kill: kills S. aureus RN4220 lacking UgtP | S. aureus RN4220 ugtP deletion, OD600 growth, 16 h | growth inhibition, % (test concentration not listed) | 0.54% of 330,000 active | AID 1259309; in the data active means growth inhibition above about 68%
# A number is an active result; – = inactive; · = not tested or not shown.
SMILES,Mtb hypoxia rep,BioA inh,RN4220 kill,TcdB inh,Y pestis TopoI,ugtP null kill
Cc1cccc(Nc2nc(-c3sc(C)nc3C)cs2)c1,–,–,–,–,–,90
O=C(N/N=C/c1ccc(O)cc1)NC12CC3CC(CC(C3)C1)C2,·,–,·,19.1,–,·
O=C(NN=Cc1ccncc1)C12CC3CC(CC(C3)C1)C2,–,·,–,·,·,–
CNC[C@H](Cc1ccccc1)NC[C@@H](Cc1cccc2ccccc12)NCCc1ccc(C)cc1,·,–,·,–,–,·
CCCCCCCCCCCCCCCC[n+]1cccc2ccccc21,–,·,99,–,–,97
C#CCOCCOCCOCCNc1nc(N2CCN(C(=O)Cn3cc(CCO)nn3)CC2)nc(N2CCN(C(=O)C(C(C)CC)n3cc(CCCN=C(N)N)nn3)CC2)n1 (centres undefined),–,·,–,·,·,–
COc1cc(/C=C/C(=O)OCC(=O)c2ccc[nH]2)ccc1O,·,–,·,15,–,·
O=C(NN=Cc1cccnc1)c1cc(Br)ccc1O,–,·,–,·,·,–
COC(=O)c1ccc(C23CC4(C2)C(CN(Cc2cccnc2)C4c2ccccc2)C3c2ccccc2)cc1 (centres undefined),–,·,–,·,·,–
O=C(Cn1cncn1)NN=Cc1cc([N+](=O)[O-])ccc1O,–,·,88,·,·,–
Cc1ccc(C2=NS(=O)(=O)N(C)C(C(=O)NCc3cccs3)=C2)cc1,–,–,–,19,–,–
CCOc1cc(NC(=S)NCC2CCCO2)c(OCC)cc1NC(=O)c1ccc(F)cc1 (centres undefined),–,–,–,19.4,–,–
O=C(/C=C/c1ccccc1)c1ccccc1,·,–,·,–,–,·
CCOc1ccccc1OCCCC(=O)N1CCN(S(=O)(=O)c2ccc(Cl)cc2)CC1,–,–,–,–,–,–
COC(=O)C1=C(c2ccc(S(C)(=O)=O)cc2)CC2CCC1N2C(=O)NCc1ccc(C(F)(F)F)cc1 (centres undefined),–,·,–,·,·,–
S=c1[nH]nc(C2CCCCC2)n1N=Cc1ccccc1,–,·,–,·,·,–
CNCC(Cc1ccccc1)NCC(Cc1cccc2ccccc12)NCCc1ccc(C)cc1 (centres undefined),·,·,101,·,·,100
Cc1ccc[n+](-c2[nH]c(=O)sc2C=N/N=C(\[O-])CCn2c3ccccc3c3ccccc32)c1,–,·,–,·,·,–
O=C(C[C@H]1CC[C@@H]2[C@H](COC[C@@H](O)CN2C(=O)c2ccccn2)O1)NC1CCC1,·,–,·,15,·,·
Cc1cc(N2CCCC2=O)ccc1S(=O)(=O)Nc1c(C)nn(C)c1C,–,–,–,–,–,–
CCCCC(CC)COC(=O)c1ccccc1C(=O)OCC(CC)CCCC (centres undefined),–,–,–,–,61,–
COC(=O)c1ccc(C=NNC(=O)C(=O)NCC2CCCO2)cc1 (centres undefined),–,·,–,·,·,–
O=Cc1cc2ccccc2nc1SCc1ccc(Cl)c(Cl)c1,·,·,–,·,–,99
N#CC(C#N)=C(Nc1ccc(F)cc1)SCc1cccc(F)c1,–,·,99,·,–,98
O=C(NNC(=O)c1ccc([N+](=O)[O-])o1)c1ccccc1,·,·,–,·,–,99
SMILES,Mtb hypoxia rep,BioA inh,RN4220 kill,TcdB inh,Y pestis TopoI,ugtP null kill
Cc1ccc(C(=O)N/N=C\c2ccc([N+](=O)[O-])s2)cn1,·,·,·,–,–,·
COc1ccc(OC)c(CC(=O)NC(c2ccccc2)c2ccccc2)c1,–,–,–,–,–,–
COc1ccc2c(c1)C(=O)N1C3c4cc(Cl)ccc4OCC3C(c3ccccc3)[C@]1(C)C(=O)N2 (some centres undefined),–,·,–,·,·,–
COC(=O)C1=C(c2ccc(S(C)(=O)=O)cc2)CC2CCC1N2C(=O)NCc1ccccc1 (centres undefined),–,·,–,·,·,–
O=C(OCC#CCSc1nnc(-c2ccc(Br)cc2)o1)c1ccco1,35,·,–,·,–,–
CCCCCCCCCn1c2c(c(=N)c3c1CCC3)CCCC2,·,·,100,·,–,100
Cc1cc(N2C(=O)C(O)=C(C(=O)c3cc4ccccc4o3)C2c2ccc([N+](=O)[O-])cc2)no1 (centres undefined),–,–,–,–,–,–
Cc1ccc(C)c(NC(=O)CN2C(=O)NC(C)(c3ccc4c(c3)OCCO4)C2=O)c1 (centres undefined),34,–,–,–,–,–
O=C(CSc1nnc(-c2ccncc2)o1)N1CCCCCC1,–,·,–,18,–,–
Cn1nc(C(=O)Nc2cc(Cl)ccc2N2CCCC2)c2ccccc2c1=O,–,–,99.6,–,–,99.6
CC(C)(C)c1cc(C(=O)NN=Cc2ccc([N+](=O)[O-])s2)n[nH]1,–,·,100.6,·,·,100.9
CC1(C)CC(=O)C=C(c2ccc(COC(=O)/C=C/c3ccccc3)cc2)C1=O,·,–,·,–,56,·
CC1(C)CC(=O)C=C(c2ccc(COC(=O)c3ccccc3)cc2)C1=O,·,–,·,–,–,·
Cc1cc(-n2nnc3ccccc32)nc2ccccc12,–,–,–,–,–,–
CCCOC(=O)c1c(-c2ccccc2)nc(CC)c(C(=O)SCC)c1CCC,–,–,–,–,–,95
CN(C)C=Nc1sc2c(c1C#N)CCCC2,–,·,–,·,·,–
Cc1cc(C(=O)CSc2nc(N)cc(=O)[nH]2)c(C)n1CC1CCCO1 (centres undefined),–,–,–,12,–,–
CCCCCCCCC[n+]1cccc2c3ccccc3ccc21,–,·,100,·,–,100
Cc1ccc(C2=NS(=O)(=O)N(C)C(C(=O)NCc3ccccn3)=C2)cc1,–,–,–,–,–,–
CCOc1ccc(-c2cc(C)[n+](CCc3ccc(OC)c(OC)c3)c(-c3ccc(OCC)cc3)c2)cc1,·,–,100,–,–,100
CCOC(=O)C=Cc1ccccc1S(=O)(=O)NC(C)(C)C,–,·,–,·,·,–
O=C(C[C@@H]1CC[C@@H]2[C@H](COC[C@@H](O)CN2C(=O)c2ccccn2)O1)NC1CCC1,·,–,·,27,·,·
COc1ccc(C(=O)NNC2=C(C(=O)C(F)(F)F)CCC2)cc1,–,–,–,–,–,97
CCN(CC)S(=O)(=O)c1ccccc1C=NO,·,·,–,·,·,–
O=[N+]([O-])c1ccc(S(=O)(=O)Nc2nc(-c3ccccc3)cs2)cc1,–,–,–,13,–,–
SMILES,Mtb hypoxia rep,BioA inh,RN4220 kill,TcdB inh,Y pestis TopoI,ugtP null kill
O=C(CCSc1ccc(Cl)cc1)c1ccco1,–,–,–,–,–,84
CC(=NNS(=O)(=O)c1ccc(Cl)cc1)c1cccc(NC(=O)c2ccc(Cl)cc2Cl)c1,·,·,–,·,·,–
O=C(c1cccc(F)c1)N1CC[C@@H]2[C@H]1c1cc(-c3ccccc3)ccc1N[C@@H]2CO,·,·,·,–,·,·
CCCNC(=O)OCC1OC(CCON=CC(NS(=O)(=O)c2ccc(C)cc2)C(C)C=CCC(=O)OC)C=CC1Oc1ccc(OC)cc1 (centres undefined),–,·,–,·,·,–
COc1ccc(CNCCc2ccc3c(c2)OCO3)cc1Br,·,–,·,11,–,·
Cc1ccc(C(=O)c2sc3c(c2N)c(=O)[nH]c(=O)n3CCc2ccccc2)cc1,–,·,–,·,160.4,–
COC(=O)c1c(NC(=S)NNS(=O)(=O)c2ccc(OC)cc2OC)sc2c1CCCCCC2,–,–,–,–,–,92.2
COC(=O)C1=C(c2ccc(Cl)c(C(F)(F)F)c2)CC2CCC1N2C(=O)NCc1ccc2c(c1)OCO2 (centres undefined),–,·,–,·,·,–
